This note sets out measurements from the supplement of paper PMC9262897, “Low-cost anti-mycobacterial drug discovery using engineered E. coli” (Nature Communications, 2022).

Structures are written as SMILES. Structures can show the parent of a compound that is named as a salt. ± gives the standard deviation of the averaged measurements.

Holding throughout (experiment): growth (OD600 after 10 h); higher = more growth (less inhibition)
For assay [1], the system named is E. coli TESEC Alr+ wild-type control. The settings on record: compound 0.1 mM; raw OD600 reference: median of DMSO wells 0.241, cell-free background 0.041. The method, then:
(§1)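 TESEC Mtb Alr E. coli, or the Alr+ wild-type control, in 384-well plates with Prestwick library compounds at 0.1 mM and 1% DMSO, across arabinose induction levels of 1E3 to 1E7 nM. Growth is read as OD600 after 10 h at 37 °C in triplicate biological replicates.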

Assay [2] relates to E. coli TESEC Mtb Alr. The settings on record: compound 0.1 mM. The method, then:
as §1

The test system of another assay is E. coli TESEC Mtb Asd. Particulars: compound 0.1 mM. On the procedure: (§2)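 TESEC E. coli strains in which the native enzyme is deleted and replaced by arabinose-inducible Mtb Asd, DapB, CysH or TrpD, each grown in its selective medium. Strains were screened against the Prestwick library at 0.1 mM and 1% DMSO in 384-well format at low and high arabinose induction. Growth is read as OD600 after 10 h in triplicate.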

Another assay deals with E. coli TESEC Mtb DapB. The settings on record: compound 0.1 mM. On the procedure: as §2
Assay [3] concerns E. coli TESEC Alr+ wild-type control. Particulars: compound 0.1 mM; raw OD600 reference: median of DMSO wells 0.49, cell-free background 0.052. The method, then:
(§3)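 TESEC Mtb Alr E. coli (ΔaraC ΔtolC ΔentC Δalr ΔdadX, arabinose-inducible Mtb Alr) or the Alr+ wild-type control strain, grown in defined M9-fructose medium without D-alanine in 96-well plates with Prestwick library compounds at 0.1 mM and 1% DMSO. Low Alr induction is 0.1 µM arabinose and high induction is 10 mM arabinose.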

The subject of assay [4] is E. coli TESEC Mtb Alr. Particulars: compound 0.1 mM. On the procedure:
as §3
The source holds these as a separate data set.

Setting [5] is: arabinose 1000 nM, raw OD600 reference: median of DMSO wells 0.294, cell-free background 0.041.
Where [6] appears, read: arabinose 10000 nM, raw OD600 reference: median of DMSO wells 0.264, cell-free background 0.041.
Where [7] appears, read: arabinose 100000 nM, raw OD600 reference: median of DMSO wells 0.201, cell-free background 0.041.
The mark [8] stands for this setting: arabinose 1000000 nM, raw OD600 reference: median of DMSO wells 0.193, cell-free background 0.041.
Setting [9] is: arabinose 10000000 nM, raw OD600 reference: median of DMSO wells 0.146, cell-free background 0.041.
The mark [10] stands for this setting: arabinose induction (level): High, raw OD600 reference: median of DMSO wells 0.331, cell-free background 0.041.
Where [11] appears, read: arabinose induction (level): Low, raw OD600 reference: median of DMSO wells 0.417, cell-free background 0.041.
Setting [12] is: arabinose induction (level): High, raw OD600 reference: median of DMSO wells […], cell-free background 0.041.
Setting [13] is: arabinose induction (level): Low, raw OD600 reference: median of DMSO wells 0.227, cell-free background 0.041.
The mark [14] stands for this setting: arabinose 100 nM, raw OD600 reference: median of DMSO wells 0.413, cell-free background 0.052.
[15] abbreviates: arabinose 10000000 nM, raw OD600 reference: median of DMSO wells […], cell-free background 0.052.

As to `CN1CCN(CCCN2c3ccccc3Sc3ccc(C(F)(F)F)cc32)CC1` [Trifluoperazine dihydrochloride], the growth in assay [1] worked out at 0.0402; with E. coli TESEC Mtb Alr [2] (setting [5]), 0.03983 ± 0.00032; in the assay with E. coli TESEC Mtb Alr [2] (setting [6]), 0.03903 ± 0.00012; in the assay with E. coli TESEC Mtb Alr [2] (setting [7]), 0.04003 ± 5.8e-05; in the assay on E. coli TESEC Mtb Alr [2] (setting [8]) it was 0.03933 ± 5.8e-05; in the assay with E. coli TESEC Mtb Alr [2] (setting [9]), 0.0403 ± 0.0001. The growth with E. coli TESEC Mtb Asd (setting [10]) came to 0.0513 ± 0.00026; with E. coli TESEC Mtb Asd (setting [11]), 0.054 ± 0.0007; with E. coli TESEC Mtb DapB (setting [12]), 0.04873 ± 0.00025; with E. coli TESEC Mtb DapB (setting [13]), 0.171 ± 0.11; in assay [3], 0.04767 ± 0.00035; with E. coli TESEC Mtb Alr [4] (setting [14]), 0.26 ± 0.19. For the same molecule, in the assay on E. coli TESEC Mtb Alr [4] (setting [15]), the growth worked out at 0.0509 ± 0.00026.

As for `CN(C)CCC=C1c2ccccc2C=Cc2ccccc21` [Cyclobenzaprine hydrochloride], the growth in assay [1] was determined as 0.1703 ± 0.0014; in the assay with E. coli TESEC Mtb Alr [2] (setting [5]), 0.204 ± 0.016; in the assay with E. coli TESEC Mtb Alr [2] (setting [6]), 0.247 ± 0.011; in the assay on E. coli TESEC Mtb Alr [2] (setting [7]), 0.172 ± 0.011; in the assay on E. coli TESEC Mtb Alr [2] (setting [8]), 0.0898 ± 0.0029; in the assay on E. coli TESEC Mtb Alr [2] (setting [9]), 0.125 ± 0.0031. Also, the growth came to 0.161 ± 0.0091 in the assay on E. coli TESEC Mtb Asd (setting [10]); 0.262 ± 0.022 in the assay with E. coli TESEC Mtb Asd (setting [11]); 0.175 ± 0.011 in the assay with E. coli TESEC Mtb DapB (setting [12]); 0.203 ± 0.027 with E. coli TESEC Mtb DapB (setting [13]); 0.5608 ± 0.002 in assay [3]; 0.401 ± 0.0064 with E. coli TESEC Mtb Alr [4] (setting [14]). In addition, in the assay with E. coli TESEC Mtb Alr [4] (setting [15]), the growth was 0.231 ± 0.018.

Regarding `CCN(CC)CCCC(C)Nc1ccnc2cc(Cl)ccc12` (configuration not stated) [Chloroquine diphosphate], the growth was determined as 0.236 ± 0.0047 in assay [1]; 0.338 ± 0.0096 in the assay on E. coli TESEC Mtb Alr [2] (setting [5]); 0.2486 ± 0.0011 in the assay on E. coli TESEC Mtb Alr [2] (setting [6]); 0.235 ± 0.025 in the assay with E. coli TESEC Mtb Alr [2] (setting [7]); 0.176 ± 0.0044 in the assay with E. coli TESEC Mtb Alr [2] (setting [8]); 0.163 ± 0.0047 in the assay on E. coli TESEC Mtb Alr [2] (setting [9]). The growth was determined as 0.253 ± 0.047 in the assay on E. coli TESEC Mtb Asd (setting [10]); 0.246 ± 0.029 with E. coli TESEC Mtb Asd (setting [11]); 0.201 ± 0.026 with E. coli TESEC Mtb DapB (setting [12]); 0.226 ± 0.047 in the assay on E. coli TESEC Mtb DapB (setting [13]); 0.549 ± 0.065 in assay [3]; 0.412 ± 0.014 in the assay on E. coli TESEC Mtb Alr [4] (setting [14]). In the assay on E. coli TESEC Mtb Alr [4] (setting [15]), this molecule came in with a growth of 0.328 ± 0.02.

Regarding `Cn1c(=O)c2nc[nH]c2n(C)c1=O` [Theophylline monohydrate], the growth in assay [1] was found to be 0.263 ± 0.0048; in the assay with E. coli TESEC Mtb Alr [2] (setting [5]), 0.328 ± 0.018; in the assay with E. coli TESEC Mtb Alr [2] (setting [6]) it was 0.283 ± 0.013; in the assay on E. coli TESEC Mtb Alr [2] (setting [7]), 0.21 ± 0.027; with E. coli TESEC Mtb Alr [2] (setting [8]) it was 0.189 ± 0.0034; in the assay with E. coli TESEC Mtb Alr [2] (setting [9]), 0.158 ± 0.0078. Moreover, the growth in the assay with E. coli TESEC Mtb Asd (setting [10]) was 0.4904 ± 0.0049; in the assay on E. coli TESEC Mtb Asd (setting [11]) it was 0.455 ± 0.0057; in the assay with E. coli TESEC Mtb DapB (setting [12]), 0.197 ± 0.014; in the assay on E. coli TESEC Mtb DapB (setting [13]), 0.241 ± 0.044; in assay [3], 0.461 ± 0.014; in the assay with E. coli TESEC Mtb Alr [4] (setting [14]), 0.406 ± 0.016. The molecule further gave a growth with E. coli TESEC Mtb Alr [4] (setting [15]) of 0.338 ± 0.01.
